Reference: PMC7819943, “Rice protein-binding microarrays: a tool to detect cis-acting elements near promoter regions in rice”
Whole data set: some 68,000 sequences, median “fluorescence intensity (a.u.)” near 9,100, cut for the highest 2% near 16,000. The list comes from a sample in which the highest values are over-represented; it also holds similar and randomly drawn sequences.

Biological target: OsWRKY34 (Oryza sativa, UniProt Q0JBA9 1-250)
Test: protein-binding microarray (RPBM); PBS, 2% BSA, 51.3 ng/ul salmon testes DNA, 50 uM zinc acetate, 200 nM TF, 25 C, 1 h; high values mean tight binding
Settings: protein: recombinant; tags: N-terminal polyhistidine and DsRed monomer fusion (pET32a); label: CyDye5-dUTP incorporated in the synthesized complementary strand; 3' TTTTT single-stranded linker to array surface; dsDNA, one strand shown
Outline: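 Binding signal is defined as the fluorescence intensity of each feature in arbitrary units, read on an Axon 4000B scanner. Transcription factors with N-terminal polyhistidine and DsRed fusions came from E. coli BL21-CodonPlus and were purified on Ni–NTA. They were incubated at 200 nM for 1 h at 25 °C on a custom Agilent array that had been made double-stranded with Cy5-dUTP, with 50 µM zinc acetate present, and the array was washed.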

Chain of OsWRKY34 (Q0JBA9 entry or part of it): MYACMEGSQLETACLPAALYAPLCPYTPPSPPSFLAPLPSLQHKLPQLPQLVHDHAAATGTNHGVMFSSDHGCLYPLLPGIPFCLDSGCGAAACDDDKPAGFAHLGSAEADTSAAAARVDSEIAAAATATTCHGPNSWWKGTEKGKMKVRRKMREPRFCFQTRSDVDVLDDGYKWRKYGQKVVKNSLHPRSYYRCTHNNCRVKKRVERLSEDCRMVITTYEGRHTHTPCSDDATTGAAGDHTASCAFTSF

Which binding signal does the source give for “CGAGGTGTGTCTCTCTCCCGTTCACCCGTCCGTATCCTTCCGGAGTCACCTAGTGCAG” here?
The binding signal was 11100 fluorescence intensity (a.u.).

“GGGAGGGAGGGTGGCTGTAGTGTGCTAATCACAAATAATTCGGAGTCACCTAGTGCAG” was tested. Which binding signal did it give?
The binding signal was 20500 fluorescence intensity (a.u.).

“ATGCGGATCTGAGTGGTGGTGGTGGTGGACTGGTGGTTGCCGGAGTCACCTAGTGCAG” was tested. Which binding signal did it give?
Its binding signal is 11000 fluorescence intensity (a.u.).

How did the binding signal turn out when “CTAATTGTTTTTTTAAATAGTGTTTTGTTTTATTGAAAACCGGAGTCACCTAGTGCAG” was run?
The binding signal was 9040 fluorescence intensity (a.u.).

With “TCCCTCCATCCCAAAATGTTATCTTTGACGTCGTTGACTTCGGAGTCACCTAGTGCAG” as the sequence, how does the binding signal read?
Its binding signal is 10900 fluorescence intensity (a.u.).

“CTCTCTCTCTGCTGCTGCTCTCTAATCAGTAACCAGTAGTCGGAGTCACCTAGTGCAG” was tested. Which binding signal did it give?
The binding signal was 9580 fluorescence intensity (a.u.).

“CAAATTACTTCCTTTTCAAAATCTAGGATACCGTTGACTTCGGAGTCACCTAGTGCAG” was tested. Which binding signal did it give?
Its binding signal is 9460 fluorescence intensity (a.u.).

“TCCCTTCCCTGTTCCTGGCGACGTGTCACCTTCTTATTCGCGGAGTCACCTAGTGCAG” was tested. Which binding signal did it give?
Its binding signal is 8050 fluorescence intensity (a.u.).

With “ACTCCCTCCGTTTCAAAATGTTTGACATCATTGACTTTTTCGGAGTCACCTAGTGCAG” as the sequence, how does the binding signal read?
Its binding signal is 11100 fluorescence intensity (a.u.).

With “CTCATTGTTGTTGTGTTGTTGCGTTTGGTTTGGTGTGCTCCGGAGTCACCTAGTGCAG” as the sequence, how does the binding signal read?
The binding signal was 8510 fluorescence intensity (a.u.).

“CCATTCCGCCCACTAGCTTTCTCTCTCTATTTTCTTTTTCCGGAGTCACCTAGTGCAG” was tested. Which binding signal did it give?
The binding signal was 16800 fluorescence intensity (a.u.).

Which binding signal does the source give for “TCTCTCTTTTTTTAAGCACCTTTTCTGCCTTTTTTCTTTTCGGAGTCACCTAGTGCAG” here?
Its binding signal is 12200 fluorescence intensity (a.u.).

Which binding signal does the source give for “CTTCTGCTTGGTGTGTTGTGTGTTTTACCTTGAGTTATCTCGGAGTCACCTAGTGCAG” here?
Its binding signal is 8480 fluorescence intensity (a.u.).

“GTCACTTCTCCTTTTTTTTTGGCATGCAATAGACTTCCTTCGGAGTCACCTAGTGCAG” was tested. Which binding signal did it give?
Its binding signal is 8780 fluorescence intensity (a.u.).

Which binding signal does the source give for “CTGGACGCGGTCCTGCACGACACATGCATCATCTCCTCAACGGAGTCACCTAGTGCAG” here?
Its binding signal is 8570 fluorescence intensity (a.u.).

For “ATGTTTTAATTTTGGGCTTCTTTTTGTTTTGGGCTTTTATCGGAGTCACCTAGTGCAG”, which binding signal is on record?
Its binding signal is 24300 fluorescence intensity (a.u.).

“GGGAGGGGCTGCTAATTCGGTGTGATTAGTACAGTAGTTTCGGAGTCACCTAGTGCAG” was tested. Which binding signal did it give?
Its binding signal is 10100 fluorescence intensity (a.u.).

How did the binding signal turn out when “TATTGTGTACTACATCTTTTATTATTTCTTTCAAATTTCACGGAGTCACCTAGTGCAG” was run?
Its binding signal is 10500 fluorescence intensity (a.u.).

“CAGCCACCTCCTCCTCTTCTTCCCCAACTTTCTGCTTGATCGGAGTCACCTAGTGCAG” was tested. Which binding signal did it give?
The binding signal was 9300 fluorescence intensity (a.u.).

Which binding signal does the source give for “AAAAAGTCAACGGCGTCAAACATTTAGGGATGGAGGGAGTCGGAGTCACCTAGTGCAG” here?
The binding signal was 8190 fluorescence intensity (a.u.).

Which binding signal does the source give for “TTTAAAAGTCAACGGCGTCAGAGGGAGTATATATTTTAGCCGGAGTCACCTAGTGCAG” here?
The binding signal was 9840 fluorescence intensity (a.u.).

Which binding signal does the source give for “ACGGCCAGGCAAGCAAGCAAACGCCGCGGCTACCAATACCCGGAGTCACCTAGTGCAG” here?
Its binding signal is 39600 fluorescence intensity (a.u.).

“GCCGTCTTTGCTTGATAGTCTTCGCCATGGGGACTTTGTCCGGAGTCACCTAGTGCAG” was tested. Which binding signal did it give?
The binding signal was 8210 fluorescence intensity (a.u.).

With “TCTTGATTTTTGCATTAGTAGTAGTTGCGTCTTATATTTTCGGAGTCACCTAGTGCAG” as the sequence, how does the binding signal read?
Its binding signal is 12100 fluorescence intensity (a.u.).

How did the binding signal turn out when “AGTAGTCTCCGTCTTCGTCCTCTTCCTTCTTGTTTAATAACGGAGTCACCTAGTGCAG” was run?
The binding signal was 8930 fluorescence intensity (a.u.).

Which binding signal does the source give for “CTATTATCTCCAGGGTGGGGTGGGGCCCATACGGCCAGGACGGAGTCACCTAGTGCAG” here?
Its binding signal is 10400 fluorescence intensity (a.u.).

Which binding signal does the source give for “CATTCTTGTCTGTAGCTTATTTGTTCGTGTTCATTAGTTTCGGAGTCACCTAGTGCAG” here?
Its binding signal is 13500 fluorescence intensity (a.u.).

With “ATCAATCTATTAGAATACTTATTACTGTATCTACTTATGTCGGAGTCACCTAGTGCAG” as the sequence, how does the binding signal read?
The binding signal was 8690 fluorescence intensity (a.u.).

With “ATGACCGGCCACCACCATTGCCACCGGCCGATCTCCTCTTCGGAGTCACCTAGTGCAG” as the sequence, how does the binding signal read?
Its binding signal is 9360 fluorescence intensity (a.u.).

“TTGATTTTTTGTTGCAAAAGAATATTTTAATTCACTGCAACGGAGTCACCTAGTGCAG” was tested. Which binding signal did it give?
The binding signal was 24300 fluorescence intensity (a.u.).

For “CTGGTTACTTTCTCATTTCTTCCTCGCTCGCGCGCTCTCTCGGAGTCACCTAGTGCAG”, which binding signal is on record?
Its binding signal is 10800 fluorescence intensity (a.u.).

How did the binding signal turn out when “CGTATTTTAATATATGACGCCGTTGACTTTTTATTAACGACGGAGTCACCTAGTGCAG” was run?
The binding signal was 23200 fluorescence intensity (a.u.).

For “CACAGCTTCTTAATTACTCCACCTTAATTAATCGATTAATCGGAGTCACCTAGTGCAG”, which binding signal is on record?
The binding signal was 8680 fluorescence intensity (a.u.).

Which binding signal does the source give for “GCCGCCGCCCGCCGCCGCCGAGACCGACCCGACCACGATGCGGAGTCACCTAGTGCAG” here?
The binding signal was 8960 fluorescence intensity (a.u.).

For “TTTTGGATTTTGTTTCATTTTTTTTACATGCATTGGATTACGGAGTCACCTAGTGCAG”, which binding signal is on record?
The binding signal was 8120 fluorescence intensity (a.u.).

“TTGCTTGTTGATTGATTCGTTTTTGTCAATTTTGAAGTTTCGGAGTCACCTAGTGCAG” was tested. Which binding signal did it give?
Its binding signal is 8470 fluorescence intensity (a.u.).

For “ACCACTCACCTCATGATTTTCGTTGTATTCGTTCCAGTCCCGGAGTCACCTAGTGCAG”, which binding signal is on record?
The binding signal was 20000 fluorescence intensity (a.u.).

For “CCTCTCTTTCTCTCACTCTCTGTGACTCTTGTCTTTTTGTCGGAGTCACCTAGTGCAG”, which binding signal is on record?
Its binding signal is 8390 fluorescence intensity (a.u.).

How did the binding signal turn out when “GTTGGTTTTTACATTTGTTTGCTCGAGTCATATATGTCGTCGGAGTCACCTAGTGCAG” was run?
The binding signal was 9010 fluorescence intensity (a.u.).

“CGTAGAAGATGTTGCTGTTGCCGCCGTTGACGAACTTGGTCGGAGTCACCTAGTGCAG” was tested. Which binding signal did it give?
The binding signal was 8810 fluorescence intensity (a.u.).

Which binding signal does the source give for “AGGGTAAGAGGAGGAGGAGGAGGGGTAGGCGAGGGAGATGCGGAGTCACCTAGTGCAG” here?
Its binding signal is 8490 fluorescence intensity (a.u.).

“TCTTGTGCAGGGGTTGATTTTTCAGTGTATAGGGGTATGACGGAGTCACCTAGTGCAG” was tested. Which binding signal did it give?
Its binding signal is 16800 fluorescence intensity (a.u.).

“AATACTCCTCTACTCATATTAGTACAATATCACAAACTTACGGAGTCACCTAGTGCAG” was tested. Which binding signal did it give?
Its binding signal is 8250 fluorescence intensity (a.u.).

“CAGGGGTGGGTGTTAGCTGTTGTGCAAGAAGTGGTGTTTGCGGAGTCACCTAGTGCAG” was tested. Which binding signal did it give?
Its binding signal is 10600 fluorescence intensity (a.u.).

With “GTACACGTTACCCGCGTGGGTGTGGGTATGGGGATGATTTCGGAGTCACCTAGTGCAG” as the sequence, how does the binding signal read?
Its binding signal is 11700 fluorescence intensity (a.u.).
